For part of these data: Results with a measured potency or affinity are listed apart.
Columns and labels:
Set-up in all cases: scale not given: direction of the effect not stated beside the values
[1] = molecular target: Protein translocase subunit SecA (Escherichia coli (strain K12)) (UniProt P10408); assay: Assay to Identify E. coli SecA ATPase Inhibitors; assay type: functional; details: 30 µM
[2] = molecular target: T1, Ubiquitin-activating enzyme e1, putative (Leishmania donovani (strain BPK282A1)) (UniProt E9BSI1); assay: Leishmania donovani Ubiquitin Activating Enzyme (LdE1); assay type: functional; details: 30 µM
T1 sequence (whole entry): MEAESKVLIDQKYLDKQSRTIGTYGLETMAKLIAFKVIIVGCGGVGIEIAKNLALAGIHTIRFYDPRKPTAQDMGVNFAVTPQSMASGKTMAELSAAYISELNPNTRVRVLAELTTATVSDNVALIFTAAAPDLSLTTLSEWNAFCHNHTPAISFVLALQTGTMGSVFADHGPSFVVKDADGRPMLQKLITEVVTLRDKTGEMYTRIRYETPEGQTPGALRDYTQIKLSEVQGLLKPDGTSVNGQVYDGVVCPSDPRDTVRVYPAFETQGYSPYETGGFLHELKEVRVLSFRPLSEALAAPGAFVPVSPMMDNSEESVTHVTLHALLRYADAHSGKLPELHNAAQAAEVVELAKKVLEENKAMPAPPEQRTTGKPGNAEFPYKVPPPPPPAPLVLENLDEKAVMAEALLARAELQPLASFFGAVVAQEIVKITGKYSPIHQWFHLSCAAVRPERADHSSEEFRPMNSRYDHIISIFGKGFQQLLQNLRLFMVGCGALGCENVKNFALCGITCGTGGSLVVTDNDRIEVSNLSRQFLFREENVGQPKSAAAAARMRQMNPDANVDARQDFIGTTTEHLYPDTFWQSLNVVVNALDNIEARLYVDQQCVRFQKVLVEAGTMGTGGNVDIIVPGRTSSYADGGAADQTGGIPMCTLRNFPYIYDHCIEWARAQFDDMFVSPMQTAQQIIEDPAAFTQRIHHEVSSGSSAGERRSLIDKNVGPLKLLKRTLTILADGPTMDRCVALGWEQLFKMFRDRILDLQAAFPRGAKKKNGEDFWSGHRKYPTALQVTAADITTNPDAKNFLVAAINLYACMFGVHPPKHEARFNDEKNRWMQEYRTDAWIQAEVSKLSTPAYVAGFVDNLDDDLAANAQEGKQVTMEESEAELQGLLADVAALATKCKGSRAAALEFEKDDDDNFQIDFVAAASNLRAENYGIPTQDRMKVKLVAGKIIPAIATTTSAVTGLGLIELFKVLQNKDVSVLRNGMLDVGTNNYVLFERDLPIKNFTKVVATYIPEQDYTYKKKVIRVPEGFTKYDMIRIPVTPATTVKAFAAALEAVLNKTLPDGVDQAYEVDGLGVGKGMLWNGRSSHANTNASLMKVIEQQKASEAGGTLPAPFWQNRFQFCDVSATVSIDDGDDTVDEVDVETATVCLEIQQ

[3] = molecular target: AMP-activated protein kinase, AMPK (Homo sapiens) (UniProt P54646+O43741+P54619+Q9UGJ0+Q9Y478+Q13131+Q9UGI9); assay: AMP-dependent Kinase enzyme assay. An in vitro enzyme assay that detects ADP turnover that is directly proportional to AMPK activity. This uses naive AMPK that is activated during the assay with MK-8722; assay type: functional; details: 30 µM
[4] = molecular target: Sialic acid-binding Ig-like lectin 9 (Homo sapiens) (UniProt Q9Y336); assay: Hs-Siglec9 ALPHAscreen SOP 20170721; details: 10 µM
Sequence of Sialic acid-binding Ig-like lectin 9 (Homo sapiens) (Q9Y336 whole entry): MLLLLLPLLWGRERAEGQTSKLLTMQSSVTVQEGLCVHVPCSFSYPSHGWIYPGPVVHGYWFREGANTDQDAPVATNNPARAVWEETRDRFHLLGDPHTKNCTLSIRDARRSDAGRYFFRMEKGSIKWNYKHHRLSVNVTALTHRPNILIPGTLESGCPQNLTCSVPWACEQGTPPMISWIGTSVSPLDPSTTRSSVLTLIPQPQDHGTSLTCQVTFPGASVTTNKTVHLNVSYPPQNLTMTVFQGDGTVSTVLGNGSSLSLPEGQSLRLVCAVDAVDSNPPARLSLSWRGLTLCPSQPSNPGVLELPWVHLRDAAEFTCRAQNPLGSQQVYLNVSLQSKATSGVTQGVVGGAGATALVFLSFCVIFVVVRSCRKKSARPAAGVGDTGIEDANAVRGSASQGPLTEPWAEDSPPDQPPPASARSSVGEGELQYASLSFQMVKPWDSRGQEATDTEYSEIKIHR

Trypanosoma cruzi = assay: Trypanosoma cruzi phosphomannomutase and mannose-1-phosphate guanylyltransferase assay; assay type: functional; details: 10 µM
[5] = molecular target: T2, Arginase-2, mitochondrial (Homo sapiens) (UniProt P78540); assay: in vitro enzyme assay to detect the production of urea directly proportional to the activity of Arginase II; assay type: functional; details: 33.3 µM; note: in the data most compounds retested in dose-response had high values
T2 sequence (whole entry): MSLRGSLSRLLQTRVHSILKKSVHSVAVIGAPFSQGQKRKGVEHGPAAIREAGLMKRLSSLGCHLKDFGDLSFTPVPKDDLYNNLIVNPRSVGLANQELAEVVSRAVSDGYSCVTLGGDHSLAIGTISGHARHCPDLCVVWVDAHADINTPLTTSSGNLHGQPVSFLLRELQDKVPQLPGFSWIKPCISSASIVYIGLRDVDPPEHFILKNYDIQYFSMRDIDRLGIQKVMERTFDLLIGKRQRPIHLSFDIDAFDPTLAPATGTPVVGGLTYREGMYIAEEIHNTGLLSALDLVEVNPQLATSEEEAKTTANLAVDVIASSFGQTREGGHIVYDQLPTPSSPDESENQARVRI

[6] = molecular target: T3, Proteasome subunit beta (Trypanosoma cruzi) (UniProt O96673); assay: Trypanosoma cruzi proteasome chymotrypsin-like activity (TcProtChymo) assay.; note: in the data most compounds retested in dose-response had high values; assay type: functional; details: 9.37 µM
T3 sequence (whole entry): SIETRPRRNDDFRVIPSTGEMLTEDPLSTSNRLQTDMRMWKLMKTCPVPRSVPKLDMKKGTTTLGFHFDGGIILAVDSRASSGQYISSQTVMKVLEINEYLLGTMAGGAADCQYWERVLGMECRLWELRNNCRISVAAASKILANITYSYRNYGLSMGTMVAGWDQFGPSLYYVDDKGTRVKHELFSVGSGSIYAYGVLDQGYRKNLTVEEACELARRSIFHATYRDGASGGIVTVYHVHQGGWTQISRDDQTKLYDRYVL

Homo sapiens = species: Homo sapiens; assay: To identify inhibition of the IFN signalling (Jak-Stat) pathway via expression of an eGFP reporter gene under the control of an IFN-stimulated response element (ISRE) containing MxA promoter.; assay type: functional; details: 30 µM
[7] = molecular target: T4, Tyrosyl-tRNA synthetase, putative (Trypanosoma cruzi (strain CL Brener)) (UniProt Q4DSP6); assay: Trypanosoma cruzi tyrosyl tRNA synthetase (TcYRS) _High Tyrosine SOP; assay type: functional; details: 30 µM; note: in the data most compounds retested in dose-response had high values
T4 sequence (whole entry): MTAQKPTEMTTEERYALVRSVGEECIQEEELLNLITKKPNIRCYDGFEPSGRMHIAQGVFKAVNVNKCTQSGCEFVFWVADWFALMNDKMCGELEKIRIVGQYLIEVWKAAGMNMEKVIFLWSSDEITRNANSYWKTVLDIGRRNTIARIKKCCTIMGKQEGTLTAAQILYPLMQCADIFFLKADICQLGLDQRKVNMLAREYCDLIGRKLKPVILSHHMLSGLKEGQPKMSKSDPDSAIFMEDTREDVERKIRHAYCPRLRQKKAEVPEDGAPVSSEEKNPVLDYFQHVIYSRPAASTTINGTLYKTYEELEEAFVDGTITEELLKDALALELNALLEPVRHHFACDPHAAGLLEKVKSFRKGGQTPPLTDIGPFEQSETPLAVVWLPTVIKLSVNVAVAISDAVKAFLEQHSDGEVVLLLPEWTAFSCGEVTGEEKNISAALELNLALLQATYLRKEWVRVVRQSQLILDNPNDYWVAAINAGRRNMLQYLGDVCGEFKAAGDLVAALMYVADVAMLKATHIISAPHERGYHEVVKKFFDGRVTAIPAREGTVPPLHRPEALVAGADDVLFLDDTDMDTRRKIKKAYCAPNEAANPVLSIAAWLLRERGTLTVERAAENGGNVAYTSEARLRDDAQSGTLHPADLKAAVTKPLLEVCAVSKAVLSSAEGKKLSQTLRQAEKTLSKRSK

[8] = molecular target: T4, Tyrosyl-tRNA synthetase, putative (Trypanosoma cruzi (strain CL Brener)); assay: Trypanosoma cruzi tyrosyl tRNA synthetase (TcYRS) SOP; assay type: functional; details: 30 µM
[9] = molecular target: Chromo domain-containing protein 1 (Saccharomyces cerevisiae (strain ATCC 204508 / S288c) (Baker's yeast)) (UniProt P32657); assay: ScCHD-1 Enzyme Inhibition Assay; assay type: functional; details: 30 µM; note: in the data most compounds retested in dose-response had high values
Sequence of Chromo domain-containing protein 1 (Saccharomyces cerevisiae (strain ATCC 204508 / S288c) (Baker's yeast)) (P32657 whole entry, the tested form may be a part): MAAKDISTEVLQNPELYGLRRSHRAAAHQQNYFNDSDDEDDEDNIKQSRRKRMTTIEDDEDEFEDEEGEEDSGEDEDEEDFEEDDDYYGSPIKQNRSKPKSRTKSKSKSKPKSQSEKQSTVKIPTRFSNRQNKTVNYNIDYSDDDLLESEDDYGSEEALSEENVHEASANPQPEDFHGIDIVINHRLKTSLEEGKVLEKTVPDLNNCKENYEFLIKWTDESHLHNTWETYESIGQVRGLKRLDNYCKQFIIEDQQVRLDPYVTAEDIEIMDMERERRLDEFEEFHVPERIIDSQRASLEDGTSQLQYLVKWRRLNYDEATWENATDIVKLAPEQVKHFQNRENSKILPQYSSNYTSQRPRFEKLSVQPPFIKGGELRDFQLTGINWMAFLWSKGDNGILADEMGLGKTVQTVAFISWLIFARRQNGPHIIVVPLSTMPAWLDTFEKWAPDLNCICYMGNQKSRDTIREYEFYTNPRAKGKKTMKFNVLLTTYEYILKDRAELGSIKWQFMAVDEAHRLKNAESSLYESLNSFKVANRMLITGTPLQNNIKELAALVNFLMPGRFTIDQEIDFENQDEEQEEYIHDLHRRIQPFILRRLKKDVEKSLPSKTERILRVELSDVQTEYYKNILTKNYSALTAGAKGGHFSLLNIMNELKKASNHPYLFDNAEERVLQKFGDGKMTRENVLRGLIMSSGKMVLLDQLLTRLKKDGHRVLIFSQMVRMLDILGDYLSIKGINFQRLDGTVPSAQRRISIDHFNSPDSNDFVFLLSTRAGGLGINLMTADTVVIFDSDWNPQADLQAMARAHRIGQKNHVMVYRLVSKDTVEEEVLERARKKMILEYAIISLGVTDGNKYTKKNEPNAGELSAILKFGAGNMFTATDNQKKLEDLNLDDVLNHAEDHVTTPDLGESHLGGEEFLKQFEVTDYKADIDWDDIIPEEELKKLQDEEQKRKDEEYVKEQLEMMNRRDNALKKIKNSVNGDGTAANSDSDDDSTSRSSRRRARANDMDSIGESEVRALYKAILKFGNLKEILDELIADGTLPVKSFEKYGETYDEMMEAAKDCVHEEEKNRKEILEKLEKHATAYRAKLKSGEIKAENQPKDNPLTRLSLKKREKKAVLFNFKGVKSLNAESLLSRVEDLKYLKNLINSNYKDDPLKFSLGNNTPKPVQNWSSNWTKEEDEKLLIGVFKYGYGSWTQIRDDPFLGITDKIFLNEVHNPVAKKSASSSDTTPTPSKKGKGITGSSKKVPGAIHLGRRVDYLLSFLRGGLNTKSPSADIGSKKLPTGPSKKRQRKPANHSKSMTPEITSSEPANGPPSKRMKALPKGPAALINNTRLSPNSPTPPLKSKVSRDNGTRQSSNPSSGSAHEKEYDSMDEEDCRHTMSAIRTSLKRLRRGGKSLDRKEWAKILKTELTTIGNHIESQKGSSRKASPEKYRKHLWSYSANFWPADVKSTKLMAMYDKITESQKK

Sequence of Protein translocase subunit SecA (Escherichia coli (strain K12)) (P10408 whole entry): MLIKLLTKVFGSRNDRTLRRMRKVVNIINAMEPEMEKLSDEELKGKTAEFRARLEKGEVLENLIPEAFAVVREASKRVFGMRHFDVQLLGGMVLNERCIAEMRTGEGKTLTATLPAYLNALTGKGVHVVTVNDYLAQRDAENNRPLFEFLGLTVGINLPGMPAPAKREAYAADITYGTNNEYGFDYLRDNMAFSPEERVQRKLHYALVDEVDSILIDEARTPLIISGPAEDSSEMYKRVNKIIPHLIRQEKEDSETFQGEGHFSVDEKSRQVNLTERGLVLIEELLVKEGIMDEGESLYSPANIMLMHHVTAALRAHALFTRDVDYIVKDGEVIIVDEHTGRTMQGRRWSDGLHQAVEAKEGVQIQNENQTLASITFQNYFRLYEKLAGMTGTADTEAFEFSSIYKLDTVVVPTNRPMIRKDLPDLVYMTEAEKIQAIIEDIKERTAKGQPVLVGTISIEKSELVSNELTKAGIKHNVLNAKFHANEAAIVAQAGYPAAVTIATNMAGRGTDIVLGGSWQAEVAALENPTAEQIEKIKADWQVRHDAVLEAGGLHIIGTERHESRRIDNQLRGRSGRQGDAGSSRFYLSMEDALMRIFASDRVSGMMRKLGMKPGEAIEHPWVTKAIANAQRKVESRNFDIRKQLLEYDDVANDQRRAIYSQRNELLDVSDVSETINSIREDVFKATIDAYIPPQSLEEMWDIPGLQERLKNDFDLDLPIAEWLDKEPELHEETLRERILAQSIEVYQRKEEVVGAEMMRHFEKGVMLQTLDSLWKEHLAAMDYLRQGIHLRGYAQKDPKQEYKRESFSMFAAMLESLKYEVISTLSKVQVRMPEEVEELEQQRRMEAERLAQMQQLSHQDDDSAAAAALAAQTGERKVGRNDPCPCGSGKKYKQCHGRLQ

Row | SMILES | Percent Effect [1] [%] | Percent Effect [2] [%] | Percent Effect [3] [%] | Percent Effect [4] [%] | Percent Effect (Trypanosoma cruzi) [%] | Percent Effect [5] [%] | Percent Effect [6] [%] | Percent Effect (Homo sapiens) [%] | Percent Effect [7] [%] | Percent Effect [8] [%] | Percent Effect [9] [%]
1 | O=C(c1cnc(C2CC2)s1)N1CCCCC1Cn1cccn1 (centres undefined) | -2.96 | 1.27 | 4.54 | -0.611 | -1.13 | -3.23 | 12.9 | -2.91 | 2.08 | 7.59 | -0.92
2 | CC(=O)N1CCC(C(=O)NCCN2CCC(C)CC2)CC1 | -1.98 | 9.72 | 11.4 | -1.43 | -3.6 | 4.86 | 18.1 | -2.5 | 4.21 | 5.13 | -3.45
3 | Cc1nc(C2CCCN(C(=O)CCCn3cccn3)C2)no1 (centres undefined) | -4.66 | 23.4 | -2.84 | 4.64 | 4.49 | -0.356 | 5.57 | 11 | 6.8 | 24.4 | -8.73
4 | CC(C)Oc1cccc(C(=O)C2CCCN(C(=O)c3ccccn3)C2)c1 (centres undefined) | -2.58 | 0 | -1.81 | 4.35 | -2.12 | -1.91 | 14.3 | 5 | 0.529 | 2.44 | -1.58
5 | Nc1nc(CN2CCOC(Cn3cncn3)C2)nc2ccccc12 (centres undefined) | -2.89 | 0 | 2.62 | -2.89 | -1.02 | 0.924 | -7.18 | 0.0129 | 1.98 | 3.66 | 6.29
6 | Cc1nc(CN2C(=O)COC3(CCN(Cc4ccco4)CC3)C2C)cs1 (centres undefined) | -3.92 | 2.74 | 3.27 | 2.66 | -3.37 | -3.19 | 15.8 | 2.79 | 3.12 | 6.17 | -2.61
7 | C[S+]([O-])c1nncn1CC(=O)c1cccc(Cl)c1 (centres undefined) | -7.89 | 16.2 | -4.48 | 23.3 | 6.16 | 3.72 | 10.4 | -1.98 | 5.38 | 8.64 | -6.7
8 | CCC(=O)N1CCCC1c1nccnc1Nc1ncccn1 (centres undefined) | 0.559 | -6.76 | 18.4 | 0.16 | -2.57 | -0.232 | -6.24 | -9.16 | 1.07 | -3.9 | -6.85
9 | CCn1c(CN2CCC(O)(C(=O)OC)CC2)nc2c(F)cccc21 | -3.73 | -44.7 | -3.77 | 0.565 | 8.27 | -3.06 | 7.85 | 11.3 | 5.39 | 9.76 | -12.4
